# In the library only some 2.9% were active in any assay of this set; here they are far more common.
# S2 tox = viability counter-screen for ATXN expression inhibitors. S2 cells (HEK-293 line with an ATXN2-luciferase reporter) viability, CellTiter-Fluor protease fluorescence, 24 h. Potency, µM (doses to about 56.7 µM), usual class: cytotoxic. AID 651635. 0.49% of 400,000 active; further: nearly all actives have a fitted effect of over 40% in size
# A549 viability = A549 cytotoxicity, counter-screen for Nrf2 inhibitors | A549 ARE-Fluc cells, CellTiter-Fluor viability, 18-24 h | Potency, µM (titrated, usually from 46 µM), actives largely listed as inhibitors | 0.16% of 390,000 active | AID 504648
#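 A549 ARE-Fluc cells in 5% FBS OPTI-MEM, 5000 cells/well, rested 2 h then exposed to compounds in concentration-response for 18-24 h at 37 °C. Viability by CellTiter-Fluor fluorescence (Ex 405/Em 525) after 30 min; luciferase luminescence (BugLite, 15 min, RT) read afterwards.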
# Nrf2 activator = activates Nrf2 signaling. 0.31% of 410,000 active. AID 624171. AREc32 ARE-luciferase reporter (MCF7-derived line), luminescence, 24 h. Potency, µM (highest dose often 46.1 µM), hits mostly activators; further: nearly all actives have a fitted effect of over 65% in size
#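 AREc32 cells carrying an ARE-driven firefly luciferase, 1000 cells/well in OPTI-MEM with 5% FBS, dosed after overnight attachment and incubated 24 hr at 37 deg C. Steady-Glo luminescence read after 30 min at RT.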
# Nrf2 inh = blocks Nrf2 signaling; A549 ARE-Fluc reporter, luciferase luminescence, 18-24 h; 2.1% of 360,000 active; AID 504444; Potency, µM (series often up to 46 µM), usual class: inhibitors; further: nearly all actives have a fitted effect of over 60% in size
#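 Concentration-response testing used A549 ARE_Fluc cells at 5000 cells/well. Following an 18-24 h compound incubation, viability was read by fluorescence (Ex 405/Em 525) and luciferase output by luminescence.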
# ATXN2 expr inh = reduces ATXN2 reporter expression in HEK-293 cells | HEK-293 ATXN2-luciferase reporter, luminescence, 24 h | Potency, µM (titrated, usually from 57 µM), usual class: inhibitors | 0.72% of 360,000 active; further: nearly all actives have a fitted effect of over 55% in size
#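 ATXN2-luciferase reporter cells (luciferase flanked by upstream and downstream ATXN2 gene portions) were treated 24 h at 37 °C with compounds at up to 57 uM. SteadyGlo luminescence gave expression; GF-AFC fluorescence gave viability.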
# A number is an active result; 0 = inactive; ? = inconclusive; - = not tested or not shown; ! = not active in a repeat. The call rests on the fitted dose curve; in most records, active means well fitted curve in the direction sought with a large enough effect; inconclusive means small, poorly fitted or top-dose-only effect, or another doubt; inactive means no such curve, though single readings can be large; an effect the other way counts as inactive or inconclusive.
SMILES,S2 tox,A549 viability,Nrf2 activator,Nrf2 inh,ATXN2 expr inh
CCOc1ncccc1C(=O)Nc1ccc(C(=O)Nc2ccc(OC)cc2)cc1,?,0,0,8.2µM,0
COc1ccc(CNCCC(c2ccccc2)c2ccc3c(c2)OCO3)cc1 (stereo unspecified),22µM,0,0,?,25µM!
Cc1ccc(-c2ccnc(-n3ncc(C(=O)N(C)CC4CCCN(C)C4)c3C)n2)o1 (stereo unspecified),0,-,-,-,-
O=C(CCS(=O)(=O)c1ccc(Br)s1)Nc1cc(C(F)(F)F)cc(C(F)(F)F)c1,?,?,0,23.1µM,?
CN1CCCC1CCNc1ncnc2ccc(-c3ccc4c(c3)OCO4)cc12 (stereo unspecified),-,0,-,0,-
CCOc1ccccc1/C=N/NC(=O)c1c(C)nc2ccc(Br)cn12,0,0,0,0,0
Cc1cccc(N2CCN(CCCNC(=O)C3CCCN(c4ncnc5c4nc4n5CCCCC4)C3)CC2C)c1 (stereo unspecified),18µM,?,0,?,25µM
O=C(OC(C(=O)Nc1ccc([N+](=O)[O-])cc1Br)c1ccccc1)c1ccccc1 (stereo unspecified),0,0,0,23µM,0
Cc1cc(C)c(/C=C/c2onc(C)c2S(=O)(=O)N2CCC(C(=O)NCC(C)c3ccccc3)CC2)c(C)c1 (stereo unspecified),-,0,0,-,-
C(=N\Nc1nc(-c2ccccc2)cs1)/c1cccnc1,0,0,0,0,0
C=CCC[C@H](Cc1ccc(F)cc1)C(=O)OC[C@@H](Cc1c[nH]c2ccccc12)NC(=O)[C@@H](CC=C)CC(=O)N[C@@H](CO)Cc1ccccc1,13µM,?,0,?,?
Clc1ccc(C=Cc2ccccn2)cc1,0,0,8.9µM,?,0
COC1C=CC=C(C)C(=O)NC2=CC(=O)C(N)=C(CC(C)CC(OC)C(O)C(C)C=C(C)C1OC(N)=O)C2=O (stereo unspecified),?,?,0,0,0.24µM
CCn1c(-c2ccccc2F)nc2cc(NC(C)=O)cc(C(=O)NCc3ncc(C)[nH]3)c21,0,-,-,-,-
Cc1ccc(Nc2ccc3cc(S(=O)(=O)N4CCC(C)CC4)ccc3n2)c(Cl)c1,0,0,0,0,0
CCCCCCn1nc(C(=O)OCC(=O)c2c(N)n(C)c(=O)n(C)c2=O)c2ccccc2c1=O,?,0,0,23.1µM,0
CCCn1nc(NC(=O)c2cccs2)c2cc3ccc(C)cc3nc21,0,?,0,?,-
CC(C)(O)C#Cc1ccc(CN2CCc3nnc(CNC(=O)c4cccc(F)c4)n3CC2)cc1,0,-,-,-,-
CCNC(=O)c1c(NC(=O)c2nc(S(=O)(=O)CC)ncc2Cl)sc2c1CCCC2,-,21µM,0,21µM,-
CCOC(=O)c1c(NC(=O)COC)sc2c1CCCC2,0,0,0,0,0
COC(=O)c1ccc(CN2CCOc3ccc(C(O)c4cccnc4)cc3C2)cc1 (stereo unspecified),0,-,-,-,-
c1csc(-c2nc3ccccn3c2Nc2ccc3c(c2)OCCO3)c1,0,0,0,23.1µM,0
CCC1(C2CCN(C(=O)c3cc(C)cc(C)c3)CC2)NC(=O)N(CCc2scnc2C)C1=O (stereo unspecified),0,-,-,-,-
Cn1nc(C(F)(F)F)c2cc(C(=O)Nc3ccc(F)cc3)sc21,0,?,0,?,?
O=C(NCc1ccncc1)C12C[C@H]3C[C@@H](C1)CC(c1ccc(Cl)cc1)(C3)C2,-,-,-,-,0
CC(C)(C)OC(=O)NCCCC[C@@H](C(=O)NCCCCCCCCCCC(=O)N1CCN(C(=O)OC(C)(C)C)CC1)n1cc(CCCC(=O)O)nn1,0,0,0,0,0
CCC(=O)NC(c1cccs1)c1cc([N+](=O)[O-])c2cccnc2c1O (stereo unspecified),?,?,0,?,?
